Source: PubChem BioAssay
In the library only some 4.2% were active in any assay of this set; here they are far more common.
TIM10 inh – growth inhibitors of TIM10 yeast strain; S. cerevisiae TIM10 strain growth, BacTiter-Glo luminescence, 24 h; inhibition, % at 10 µM; hit rate 1.4% among 330,000;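 active means inhibition of 40% or more at the single tested concentration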;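 further: wild-type TIM10 isogenic control strain grown at permissive 25 °C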
V-ATPase pH – alters yeast V-ATPase proton transport; hit rate 0.37% among 350,000; S. cerevisiae, pHLuorin cytosolic pH fluorescence; response, % at 10 µM; AID 504577; in the data active means response mostly above about 7.3%, no sharp cut-off; inactive means mostly below about 5.4%; further: actives read high
tim23-1 inh – growth inhibitors of tim23-1 mutant yeast; S. cerevisiae tim23-1 growth, BacTiter-Glo luminescence, 24 h; inhibition, % at 20 µM; hit rate 1.3% among 330,000; AID 463212;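 active means growth inhibition of the mutant yeast at or above 50%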;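 further: temperature-sensitive mutant grown at 25 °C; plate controls were DMSO-treated mutant yeast for no effect and medium wells lacking yeast for full effect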
NALP3 yeast inh – inhibitors of NALP3 inflammasome in yeast. hit rate 0.39% among 330,000. AID 2825. Yeast reconstituted NLRP3/ASC/caspase-1, beta-gal luminescence, 24 h. inhibition, % at 10 µM;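 active means inhibition of 50% or more; inactive means inhibition below 50%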;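 further: plate controls were induced DMSO wells for no effect and uninduced yeast grown without galactose for full effect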
tim10-1 inh – growth inhibitors of tim10-1 mutant yeast. S. cerevisiae tim10-1 ts strain growth, BacTiter-Glo, 24 h. inhibition, % at 20 µM. hit rate 2.2% among 330,000. AID 463190;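 active means inhibition of at least 40%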;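 further: mutant grown at 25 °C; 0% = DMSO wells with yeast and 100% = wells holding no yeast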
NALP1 inh – blocks the NALP1 inflammasome reconstituted in yeast; S. cerevisiae NALP1/ASC/caspase-1 growth, X-gal OD620, 72 h; inhibition, % at 10 µM; hit rate 0.61% among 280,000; in the data active means inhibition mostly above about 24%, no sharp cut-off; inactive means mostly below about 32%
tim10-1 conf – tim10-1 yeast growth inhibition, confirmed; shares compounds with tim10-1 inh; S. cerevisiae tim10-1 ts strain growth, BacTiter-Glo, 24 h; inhibition, % at 20 µM; hit rate 56% among 7,400; AID 463213;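 active means inhibition of yeast growth at or above a set limit in either of two repeat tests at 20 µM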;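 further: tim10-1 mutant grown at permissive 25 °C to find synthetic lethal compounds; 0% = DMSO yeast wells and 100% = medium wells without yeast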
TIM10 conf – TIM10 yeast growth inhibition, confirmed; inhibition, % at 10 µM; S. cerevisiae tim10 strain growth, BacTiter-Glo luminescence, 24 h; hit rate 63% among 4,600; shares compounds with TIM10 inh; AID 463215;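 active means inhibition of yeast growth at or above a set limit in either of two replicates at 10 µM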;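 further: this counterscreen used the strain with wild-type TIM10; 0% = yeast with DMSO and 100% = medium wells lacking yeast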
tim23-1 confirm – confirmation of tim23-1 mutant yeast growth inhibitors; shares compounds with tim23-1 inh; S. cerevisiae tim23-1 growth, BacTiter-Glo luminescence, 24 h; inhibition, % at 20 µM; hit rate 83% among 4,400; AID 463218;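 active means inhibition above about 39% in either of two replicate wells at 20 µM, limit read from the data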;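 further: temperature-sensitive tim23-1 mutant grown at 25 °C; 0% = DMSO wells with yeast and 100% = medium wells without yeast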
The depositor's hits bear a star.

Results for CC(C)(C)C(=O)OC/C(N)=N/OC(=O)c1ccc(Cl)cc1 ?
TIM10 inh: 44*; V-ATPase pH: 0; tim23-1 inh: 76*; NALP3 yeast inh: 10; tim10-1 inh: 60*; NALP1 inh: 11; tim10-1 conf: 47*; TIM10 conf: 68*; tim23-1 confirm: 73*

How did Cc1ccc(C(=O)OCC(=O)N(C)c2ccccc2)cc1C do in these assays?
TIM10 inh: 33; V-ATPase pH: -4; tim23-1 inh: 53*; NALP3 yeast inh: 17; tim10-1 inh: 41*; NALP1 inh: 12; tim10-1 conf: 38*; tim23-1 confirm: 36

What do the screens show for `CCOC(=O)C(NC(C)=O)(Nc1ccc(F)cc1)C(F)(F)F` (centres undefined)?
TIM10 inh: -6; V-ATPase pH: -7; tim23-1 inh: 10; NALP3 yeast inh: 5; tim10-1 inh: 12; NALP1 inh: 10

Results for COc1ccc(CNc2ccc3c(c2)ncn3-c2ccccc2OC)cc1 ?
TIM10 inh: 64*; V-ATPase pH: 2; tim23-1 inh: 61*; NALP3 yeast inh: 46; tim10-1 inh: 53*; NALP1 inh: 2; tim10-1 conf: 27; TIM10 conf: 62*; tim23-1 confirm: 71*

How did CC[C@@H](C)[C@H](NS(=O)(=O)c1ccc(C)cc1)C(=O)N1CCC(C(=O)NCC(=O)O)CC1 do in these assays?
TIM10 inh: -6; V-ATPase pH: -1; tim23-1 inh: -2; NALP3 yeast inh: 7; tim10-1 inh: 11; NALP1 inh: -6

Results for O=C(N/N=C/c1ccc([N+](=O)[O-])o1)c1cn2ccc3ccccc3c2n1 ?
TIM10 inh: 60*; V-ATPase pH: 1; tim23-1 inh: 74*; NALP3 yeast inh: 12; tim10-1 inh: 59*; NALP1 inh: 4; tim10-1 conf: 72*; TIM10 conf: 78*; tim23-1 confirm: 22

How did CCS(=O)(=O)N1CCCC(C(=O)NCCc2ccc(OC)c(OC)c2)C1 (centres undefined) do in these assays?
TIM10 inh: -11; V-ATPase pH: 1; tim23-1 inh: 16; NALP3 yeast inh: 6; tim10-1 inh: 7; NALP1 inh: 10

Results for COc1ccc(S(=O)(=O)NCc2ccc(C)cc2)cc1 ?
TIM10 inh: 16; V-ATPase pH: -2; tim23-1 inh: 56*; NALP3 yeast inh: 5; tim10-1 inh: 48*; NALP1 inh: 3; tim10-1 conf: 23; tim23-1 confirm: 43*

What do the screens show for `Cc1ccc(OCCCC(=O)ON=C(N)c2ccccc2C)cc1`?
TIM10 inh: 41*; V-ATPase pH: -1; tim23-1 inh: 62*; NALP3 yeast inh: 17; tim10-1 inh: 60*; tim10-1 conf: 64*; TIM10 conf: 50*; tim23-1 confirm: 61*

How did O=C(COC(=O)C12CC3CC(CC(C3)C1)C2)Nc1ccc(OC(F)F)cc1 do in these assays?
TIM10 inh: 57*; V-ATPase pH: 2; tim23-1 inh: 59*; NALP3 yeast inh: 0; tim10-1 inh: 44*; NALP1 inh: 36; tim10-1 conf: 22; TIM10 conf: 46*; tim23-1 confirm: 62*

Results for Cc1c(Br)c([N+](=O)[O-])nn1CC(=O)NCc1ccco1 ?
TIM10 inh: 10; V-ATPase pH: 2; tim23-1 inh: 7; NALP3 yeast inh: -10; tim10-1 inh: 12; NALP1 inh: 8

How did CCCCn1c(=O)c(F)cn(Cc2ccc(OC)c([N+](=O)[O-])c2)c1=O do in these assays?
TIM10 inh: -13; V-ATPase pH: 0; tim23-1 inh: -16; NALP3 yeast inh: -7; tim10-1 inh: -5; NALP1 inh: 32

How did COc1ccc(CNC(=S)N/N=C/c2ccncc2)cc1 do in these assays?
TIM10 inh: 34; V-ATPase pH: 3; tim23-1 inh: -14; NALP3 yeast inh: 5; tim10-1 inh: 35; NALP1 inh: 12

How did O=C(Nc1ccccc1)c1ccccc1OCc1ccc(F)cc1 do in these assays?
TIM10 inh: 5; V-ATPase pH: 0; tim23-1 inh: 18; NALP3 yeast inh: 18; tim10-1 inh: 6; NALP1 inh: 25

Results for Cc1ccc(N2C(=O)C3C4C=CC(C4)C3C2=O)cc1 (centres undefined) ?
TIM10 inh: 1; V-ATPase pH: -1; tim23-1 inh: 6; NALP3 yeast inh: 7; tim10-1 inh: 2; NALP1 inh: 20

What do the screens show for `O=c1c2ccccc2oc2ccc(NCCCN3CCOCC3)cc12`?
TIM10 inh: 10; V-ATPase pH: 2; tim23-1 inh: 29; NALP3 yeast inh: 11; tim10-1 inh: 26; NALP1 inh: 27

What do the screens show for `CC(=O)CCn1c(=O)n(CCC(C)=O)c(=O)n(CCC(C)=O)c1=O`?
TIM10 inh: 2; V-ATPase pH: 0; tim23-1 inh: 4; NALP3 yeast inh: 14; tim10-1 inh: 13; NALP1 inh: 3

How did CCc1ccc(NC(=O)C2=CC(c3ccc(OC)c(OC)c3)=NS(=O)(=O)N2C)cc1 do in these assays?
TIM10 inh: -4; V-ATPase pH: 0; tim23-1 inh: 8; NALP3 yeast inh: 6; tim10-1 inh: -1; NALP1 inh: 20

What do the screens show for `Cc1cccc(N2C(=O)/C(=C\c3ccc(OC(F)F)cc3)c3ccccc3C2=O)c1`?
TIM10 inh: 34; V-ATPase pH: 1; tim23-1 inh: 68*; NALP3 yeast inh: -1; tim10-1 inh: 51*; NALP1 inh: 24; tim10-1 conf: 25; tim23-1 confirm: 58*

How did COc1cc2nc(Nc3ccc(C)c(Cl)c3)nc(N)c2cc1OC do in these assays?
TIM10 inh: 7; V-ATPase pH: -3; tim23-1 inh: 25; NALP3 yeast inh: 12; tim10-1 inh: 37; NALP1 inh: 3

How did Cc1ccc2occ(C(=O)c3ccco3)c(=O)c2c1 do in these assays?
TIM10 inh: 49*; V-ATPase pH: -2; tim23-1 inh: 71*; NALP3 yeast inh: 8; tim10-1 inh: 42*; NALP1 inh: 47; tim10-1 conf: 23; TIM10 conf: 29; tim23-1 confirm: 51*

How did COC(=O)C1=C(C)N(c2cc(Cl)cc(Cl)c2)C(=O)C1 do in these assays?
TIM10 inh: 33; V-ATPase pH: 2; tim23-1 inh: 53*; NALP3 yeast inh: -6; tim10-1 inh: 56*; NALP1 inh: -19; tim10-1 conf: 54*; tim23-1 confirm: 46*

What do the screens show for `Cc1ccnc2c1ccc1ccccc12`?
TIM10 inh: -7; V-ATPase pH: 1; tim23-1 inh: 19; NALP3 yeast inh: 17; tim10-1 inh: 12; NALP1 inh: -4
